# Test results as given in PubChem BioAssay AID619 (University of Pittsburgh Molecular Library Screening Center, 2007).
# Out of some 97,000 compounds screened, about 520 (0.54%) were called active. The sample holds actives, similar compounds and a random draw of the others, so the mix is not that of the screen.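 Rule for the calls: active = inhibition of 50% or more in the single-concentration screen; inactive = inhibition below 50%.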
# Target: Serine/threonine-protein kinase PLK1 (Homo sapiens) (UniProt P53350)
# Test: human PLK1 kinase inhibitors, primary screen, biochemical, TR-FRET (AID 619);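 note: 0% = DMSO max control and 100% = H-89 dihydrochloride min control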
# Settings: recombinant PLK1 kinase, TR-FRET peptide phosphorylation; at 10 µM; stronger effect = higher value
# Serine/threonine-protein kinase PLK1 (Homo sapiens), sequence (P53350 whole entry, looked up): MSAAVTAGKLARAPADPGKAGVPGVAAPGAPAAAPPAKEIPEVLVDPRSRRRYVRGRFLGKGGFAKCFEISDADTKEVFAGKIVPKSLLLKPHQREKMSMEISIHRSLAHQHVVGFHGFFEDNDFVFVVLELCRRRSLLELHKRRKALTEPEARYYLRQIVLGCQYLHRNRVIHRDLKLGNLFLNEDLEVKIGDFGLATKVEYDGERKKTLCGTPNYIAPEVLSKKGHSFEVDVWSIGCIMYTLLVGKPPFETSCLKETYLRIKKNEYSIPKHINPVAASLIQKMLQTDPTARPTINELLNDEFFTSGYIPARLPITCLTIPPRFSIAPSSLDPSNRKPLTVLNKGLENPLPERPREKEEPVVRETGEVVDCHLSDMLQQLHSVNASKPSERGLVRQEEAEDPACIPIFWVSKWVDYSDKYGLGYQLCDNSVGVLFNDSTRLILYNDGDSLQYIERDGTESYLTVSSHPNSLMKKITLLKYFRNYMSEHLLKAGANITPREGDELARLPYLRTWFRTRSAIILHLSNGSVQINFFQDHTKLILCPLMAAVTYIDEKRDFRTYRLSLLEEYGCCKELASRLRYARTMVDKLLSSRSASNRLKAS
row,SMILES,inhibition
1,O=C1c2ccccc2C(Nc2ccc3c(c2)OCCO3)N1Cc1ccco1 (stereo unspecified),-13.3% (inactive)
2,COC(=O)C1=C(C)N=C2SC(C)C(=O)N2C1/C=C/c1ccccc1 (stereo unspecified),-12.6% (inactive)
3,Cc1cc(S(=O)(=O)NC2CCCCC2)ccc1OCC(=O)NCc1cccnc1,-6.44% (inactive)
4,O=C(Nc1nnc(SCc2c(Cl)cccc2Cl)s1)C1CCCO1 (stereo unspecified),2.16% (inactive)
5,CCn1c(SCCC(C)C)nnc1-c1c[nH]c2ccccc12,57.8% (active)
6,Cc1ccc(-c2nc(CS(=O)CC(=O)N3CCN(c4ncccn4)CC3)c(C)o2)cc1 (stereo unspecified),68.5% (active)
7,CC1CN(c2cc(=O)n(-c3cccc(Br)c3)c(=O)[nH]2)CC(C)O1 (stereo unspecified),-9.28% (inactive)
8,Fc1ccc(N2N=C(c3cccs3)CC2c2ccco2)c(F)c1 (stereo unspecified),-0.33% (inactive)
9,CCCc1nc(NCc2ccc3c(c2)OCO3)c2nnn(Cc3ccccc3Cl)c2n1,-9.3% (inactive)
10,O=C(Cn1cncn1)N/N=C/c1c2ccccc2cc2ccccc12,-1.05% (inactive)
11,CCOC(=O)c1c(NC(=S)Nc2ccccc2)sc2c1CCN(C)C2,-13.1% (inactive)
12,O=C1c2ccccc2C(=O)N1CC1c2ccccc2CCN1S(=O)(=O)c1ccccc1 (stereo unspecified),-13.2% (inactive)
13,CCOC(=O)N1CCN(C(c2cccnc2)c2ccc3cccnc3c2O)CC1 (stereo unspecified),5.49% (inactive)
14,C=CCn1c(SCC(=O)c2c(N)n(C)c(=O)n(C)c2=O)nc2sc(CC)cc2c1=O,-9.06% (inactive)
15,O=C(Nc1ccccc1Cl)O/N=C(/c1ccccc1)c1ccccn1,-2.38% (inactive)
16,COCCCNC(=O)CN1CCN(Cc2ccccc2Cl)C1=O,-2.49% (inactive)

row,SMILES,inhibition
1,Cc1cccc(N(CC(=O)N2CCOCC2)S(C)(=O)=O)c1,-16.7% (inactive)
2,CCN1C(=O)C(CC(=O)Nc2cc(C)ccc2C)SC1=Nc1ccc(S(N)(=O)=O)cc1 (stereo unspecified),-2.89% (inactive)
3,CCOC(=O)c1cc(C#N)c(N2CCCCC2)nc1-c1ccccc1,-7.56% (inactive)
4,O=C(Nc1ccc(S(=O)(=O)N2CCc3ccccc3C2)cc1)c1ccccc1,-9.1% (inactive)
5,CC(=O)c1cn(CCCCCCCCCCn2cc(C(C)=O)c(=O)[nH]c2=O)c(=O)[nH]c1=O,-6.55% (inactive)
6,CCN1CCN(C(=O)C2(NC(=O)Nc3cccc(F)c3)CCCCC2)CC1,-9.1% (inactive)
7,CC(=O)Nc1ccc(NC(=O)c2sc3nc4c(c(-c5ccc(C)cc5)c3c2N)CCC4)cc1,-27.3% (inactive)
8,Cc1cccc(N2C(=O)C3C(c4ccccc4)OC4(C(=O)c5ccccc5C4=O)C3C2=O)c1 (stereo unspecified),-6.04% (inactive)
9,O=C(O)CCC(=O)NCc1ccc(C(=O)O)cc1,-9.7% (inactive)
10,CCOC(=O)c1ccc2c(c1)nc(SCC(=O)NC(C)C)n2CC,-12.9% (inactive)
11,CCCSc1nc2c(c(=O)n(C)c(=O)n2C)n1Cc1ccc(C)cc1,6.87% (inactive)
12,Nc1ccc(-n2nncc2-c2ccco2)cc1,-4.39% (inactive)
13,CC1(C)Cc2c(sc3nc(SCC(=O)NCc4ccccc4)n(-c4ccccc4)c(=O)c23)CS1,-3.27% (inactive)
14,CSc1nc(C)nc2c1c(=O)n(C)c(=O)n2C,68.3% (active)
15,COc1ccc(C2CC(c3ccc(C)cc3)Nc3nc(N)nn32)cc1 (stereo unspecified),-3.47% (inactive)
